Measured values: PubChem BioAssay AID1259418 (Broad Institute, 2018)
Screen size: about 3,400 compounds; about 840 (25%) were called active. Inconclusive results (about 11%) are left out.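 Rule for the calls: active = fitted half-maximal concentration of signal decrease at or below twice the sample's top tested concentration; inconclusive = flat curve between -70 and -30 percent, or poor fit; inactive = flat within 30 percent, signal rise, or potency above limit.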 Only a sample is shown. Potency and affinity values are given separately.

experiment: inhibitors of Toxoplasma growth in IFN-γ-primed HeLa – cell-based, ME49Luc, luciferase, 72 h, dose response (AID 1259418); details: T. gondii ME49Luc in IFN-y HeLa, hits give low values, -100% = high-dose IFN-γ control wells; at 19.5 µM unless noted

Compound	max activity
Cc1ccc2[nH]cc(CCNC(=O)c3cc(-c4ccccn4)nc4ccccc34)c2c1	11.1% (inactive)
CCCCN(C)C(=O)Cn1c(=O)c(S(=O)(=O)c2ccccc2)cc2ccccc21	11.6% (inactive)
Cc1ccc(-c2coc(-c3ccc(NC(=O)Nc4ccc5c(c4)OCO5)cc3)n2)c(C)c1	49.1% (inactive)
Cc1ccc(C(=O)N2CCC3(CC2)Nc2cc(F)ccc2-n2cccc23)cc1	6.63% [at 0.16 µM] (inactive)
CSc1ccc(CNC(=O)COc2nc(C)nc3ccccc23)cc1	-10.1% [at 5 µM] (inactive)
CCOc1ccc(NC(=O)N2CCc3nc(-c4cccc(OC)c4)sc3C2)cc1	6.38% (inactive)
COc1ccc(-c2nc(Cn3nnc(-c4nc(-c5ccc(F)cc5)no4)c3C)c(C)o2)cc1	-9.56% [at 5 µM] (inactive)
COc1ccc(-c2nc(NCCc3ccccc3)c3ccccc3n2)cc1	-16% [at 10 µM] (inactive)
COc1ccc(-c2nc(NCCc3cc(OC)ccc3OC)c3ccccc3n2)cc1	10.1% (inactive)
CCOC(=O)C1CCN(c2nc(-c3ccc(OC)cc3)nc3ccccc23)CC1	-8.44% [at 0.68 µM] (inactive)
Cc1nc(-c2ccc(C(=O)N3CCC(C)CC3)cc2)cs1	19% (inactive)
COc1ccc(Cl)cc1NC(=O)CN1CCC2(CC1)N=C(c1cccc(F)c1)C(=O)N2	7.5% [at 5 µM] (inactive)
CCOc1ccc(C(=O)N2CCC3(CC2)Nc2cc(OC)ccc2-n2cccc23)cc1	8.9% (inactive)
COc1ccc(NC(=O)COc2nc(C)nc3ccccc23)c(OC)c1	17.4% [at 0.16 µM] (inactive)
Cc1ccc(CN2CC3CN(Cc4cccc(F)c4)CC3C2)s1 (centres undefined)	10.1% (inactive)
O=S(=O)(c1ccc(F)cc1)N1C[C@@H]2N[C@H](C1)C2c1ccc(/C=C/c2ccccc2)cc1 (some centres undefined)	26.3% (inactive)
COc1ccc(OC)c(NC(=O)Nc2ccc(-c3nc(-c4cc(C)ccc4C)co3)cc2)c1	-12.9% [at 0.35 µM] (inactive)
Cc1nc(OCC(=O)Nc2ccccc2C(F)(F)F)c2ccccc2n1	21.7% [at 0.16 µM] (inactive)
CCN1CCO[C@@H]2CN(C(=O)CC3Cc4ccccc4C3)C[C@@H]2C1	43.5% (inactive)
Cc1ccc(CC(=O)Nc2ccc3c(c2)CCC(=O)N3)cc1	7.74% (inactive)
O=C1CCc2cc(NC(=O)C(F)(F)F)ccc2N1	-12.7% [at 2.6 µM] (inactive)
Cc1ccc(C(=O)Nc2ccc3c(c2)CCC(=O)N3)c(C)c1	42% (inactive)
O=C1CCc2cc(NC(=O)c3ccc(OC(F)(F)F)cc3)ccc2N1	-8.43% [at 0.35 µM] (inactive)
O=C1CCc2cc(NC(=O)c3ccc(C(F)(F)F)cc3)ccc2N1	-7.37% [at 1.35 µM] (inactive)
Cc1ccc(C)c(C(=O)Nc2ccc3c(c2)CCC(=O)N3)c1	-6.43% [at 1.35 µM] (inactive)

Compound	max activity
CC(C)N1CCN(CC#N)C2(CCN(C(=O)c3ccc[nH]3)C2)C1=O (centres undefined)	43.6% (inactive)
COc1ccc(CC(=O)Nc2ccc(-c3nc(-c4ccccc4)co3)cc2)cc1	-7.29% [at 1.35 µM] (inactive)
CCOc1ccccc1-c1nc(CN(c2ccc(OC)cc2)S(=O)(=O)c2ccccc2)c(C)o1	7.8% (inactive)
O=C(Cn1c(=O)c(S(=O)(=O)c2ccccc2)cc2ccccc21)N1CCCC1	-8.97% [at 0.16 µM] (inactive)
COc1ccc(-c2nc(Nc3cc(C)ccc3OC)c3ccccc3n2)cc1	19.6% (inactive)
Cc1ccc(CC(=O)Nc2ccc(-c3nc(-c4ccccc4)co3)cc2)cc1	9.88% [at 5 µM] (inactive)
O=C(CC1Nc2c3ccccc3nc(=S)n2C1=O)NCCc1ccc(Cl)cc1 (centres undefined)	-20.4% [at 0.16 µM] (inactive)
CCOC(=O)C(=O)Nc1ccc(-c2nc(-c3cc(C)ccc3C)co2)cc1	15.3% [at 0.16 µM] (inactive)
COc1cc(OC)c(NC(=O)Nc2ccc(-c3nc(-c4ccc(C)cc4)co3)cc2)cc1Cl	86.6% (inactive)
Cc1ccc(C(=O)Nc2ccc(N3CCC(C(N)=O)(N4CCCCC4)CC3)c(C(=O)O)c2)cc1	15% [at 2.6 µM] (inactive)
NC(=O)C1(N2CCCCC2)CCN(c2ccc(NC(=O)c3ccccc3F)cc2C(=O)O)CC1	-16.3% [at 0.35 µM] (inactive)
CCOC(=O)C1CCC(CNC(=O)Nc2ccc(-c3nc(-c4ccc(C)cc4C)co3)cc2)CC1 (centres undefined)	-7.93% [at 0.35 µM] (inactive)
COc1cc(NC(=O)CN2CCC3(CC2)N=C(c2cccc(F)c2)C(=O)N3)cc(OC)c1	-16.9% (inactive)
Cc1ccc(-c2coc(-c3ccc(NC(=O)Nc4ccc(C)c(F)c4)cc3)n2)c(C)c1	14.2% (inactive)
COc1ccc(-c2nc(Cn3c(=O)c4c(C)cc(C)nc4n(-c4ccccc4)c3=O)c(C)o2)cc1	-4.82% [at 10 µM] (inactive)
COc1cccc(C(=O)Nc2ccc(-c3nc(-c4ccc(C)cc4)co3)cc2)c1	73.1% (inactive)
COc1cccc(NC(=O)CN2CCC3(CC2)N=C(c2ccc(F)cc2)C(=O)N3)c1	-15.6% [at 0.68 µM] (inactive)
COc1cccc(C(=O)Nc2ccc(-c3nc(-c4ccccc4)co3)cc2)c1	-14.9% [at 10 µM] (inactive)
CCOc1ccc(-c2nc3c(s2)CN(S(=O)(=O)c2ccc(C(C)C)cc2)CC3)cc1	12.8% (inactive)
O=C(CC1N=C2c3ccccc3N=C(SCc3cc(=O)n4cc(Cl)ccc4n3)N2C1=O)NCc1ccco1 (centres undefined)	13% [at 10 µM] (inactive)
Cc1ccc(C(=O)Nc2c(C(=O)N3CCCC3)[nH]c3ccccc23)cc1	14.8% [at 2.6 µM] (inactive)
COc1ccc2c(c1)NC1(CCN(C(=O)Cc3ccc(Cl)cc3)CC1)c1cccn1-2	7.11% [at 10 µM] (inactive)
O=C(Cc1ccc(F)cc1)N1CCC2(CC1)Nc1ccc(Cl)cc1-n1cccc12	-6.77% [at 5 µM] (inactive)
CN(C)C(=O)COCc1cncc2c1CCN(c1ccccn1)C2	11.3% [at 10 µM] (inactive)
CCc1nc(OCC(=O)Nc2cccc(SC)c2)c2ccccc2n1	9.62% [at 0.16 µM] (inactive)

Compound	max activity
CCN1C(=O)CCc2cc(NC(=O)CC(C)C)ccc21	6.42% [at 0.35 µM] (inactive)
O=C(C[C@@H]1CC[C@H]2[C@@H](COC[C@H](O)CN2Cc2ccc(Oc3ccccc3)cc2)O1)N1CCN(c2ccccc2)CC1	16% [at 10 µM] (inactive)
O=C(C[C@@H]1CC[C@@H]2[C@H](COC[C@H](O)CN2Cc2ccc3c(c2)OCO3)O1)N1CCCCC1	28.4% (inactive)
O=C(C[C@H]1CC[C@@H]2[C@H](COC[C@H](O)CN2C(=O)c2cc(Cl)cc(Cl)c2)O1)N1CCc2ccccc2C1	-23.1% (inactive)
O=C(C[C@H]1CC[C@H]2[C@@H](COC[C@@H](O)CN2S(=O)(=O)c2ccccc2F)O1)N1CCC(Cc2ccccc2)CC1	25.4% [at 10 µM] (inactive)
COc1ccccc1-c1nc(Cn2nnc(-c3nc(-c4cccc(C)c4)no3)c2C)c(C)o1	6.08% [at 0.35 µM] (inactive)
CCOc1ccc(-c2nc3c([nH]2)c(=O)n(C)c(=O)n3C)cc1OC	30.3% [at 10 µM] (inactive)
CC1=NN(C2CCS(=O)(=O)C2)C(=O)C1(Sc1ccccc1)Sc1ccccc1 (centres undefined)	-15.9% [at 10 µM] (inactive)
COc1ccc(CC(=O)Nc2ccc(-c3nc(-c4ccc(C)cc4C)co3)cc2)cc1	23.3% [at 0.68 µM] (inactive)
CN1CCN(Cc2cnc3n2CCN(CC2CCOCC2)C3)CC1	10.5% (inactive)
O=C(C[C@H]1CC[C@H]2[C@@H](COC[C@H](O)CN2Cc2cc(F)ccc2F)O1)NCc1ccc(Oc2ccccc2)cc1	17.6% [at 2.6 µM] (inactive)
O=C(C[C@H]1CC[C@@H]2[C@H](COC[C@H](O)CN2Cc2cc(F)ccc2F)O1)NCc1ccc(Oc2ccccc2)cc1	17.5% [at 5 µM] (inactive)
Cc1ccc(C)c(NC(=O)CN2CCC3(CC2)N=C(c2ccc(F)cc2)C(=O)N3)c1	21.8% [at 10 µM] (inactive)
Cc1cccc(-c2nc(CSc3nc4c(c(=O)[nH]3)CN(C(C)C)CC4)c(C)o2)c1	19.2% [at 0.68 µM] (inactive)
O=C(CC1CCCCC1)Nc1ccc(-c2nc(-c3ccccc3)co2)cc1	19.4% (inactive)
Cc1ccc(NC(=O)Nc2ccc(-c3nc(-c4ccccc4)co3)cc2)cc1F	16.5% [at 0.16 µM] (inactive)
O=C(Cn1c(=O)c(S(=O)(=O)c2ccccc2)cc2ccccc21)NCc1ccccc1Cl	-23.2% [at 0.16 µM] (inactive)
CCOC(=O)CNC(=O)Nc1ccc(-c2nc(-c3cc(C)ccc3C)co2)cc1	5.17% [at 0.68 µM] (inactive)
Cc1ccc(CN2CCC3(CC2)N=C(c2ccc(C)cc2)C(=O)N3)cc1	12.6% [at 2.6 µM] (inactive)
Cc1ccc(-c2coc(-c3ccc(NC(=O)C(C)(C)C)cc3)n2)cc1	29.4% [at 10 µM] (inactive)
CCS(=O)(=O)N1[C@H](CO)[C@@H](c2ccc(C#Cc3ccccc3F)cc2)[C@@H]1C#N	8.21% [at 10 µM] (inactive)
COc1cccc(CC(=O)Nc2ccc(-c3nc(-c4ccc(C)cc4)co3)cc2)c1	20.4% (inactive)
COCCCN1CCc2nc(SCc3nc(-c4ccccc4OC)oc3C)[nH]c(=O)c2C1	25.6% [at 10 µM] (inactive)
COc1ccc(C(=O)Nc2ccc(-c3nc(-c4ccccc4)co3)cc2)cc1OC	14.3% [at 0.16 µM] (inactive)
